Test results: PubChem BioAssay AID1159580 (chemical genetic matrix, 2015)
“And” between values parts separate entries of the source, which are not always exact repeats. Equal values may be shown once. In all, about 5,500 compounds went through this assay and about 2,000 (36%) were called active. Not shown: some 18% with an inconclusive outcome. Rule as the data show it: active = normalized growth mostly below about 0.91 (no sharp cut-off); inconclusive = no clear call, values can overlap the other calls; inactive = mostly above about 0.92. Some of the results follow.

Test: chemical genetic growth profiling, strain panel (AID 1159580);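 also: tested at 20 µM; growth read once vehicle control cultures reached saturation at 30 °C; 1 = growth at the plate median or of vehicle wells; lower values mean less growth of the strain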
Conditions: S. cerevisiae deletion strains, growth OD

Measured: normalized growth

Cc1ccc(O)cc1
inactive: locus YAL013W, strain DEP1, active compounds read low 1.02 | locus YAL021C, strain ccr4, active compounds read low 1.04 | locus YAL026C, strain drs2, active compounds read low 1.03 | locus YAL030W, strain snc1, active compounds read low 1.02 | locus YBL061C, strain skt5, active compounds read low 1.02 | locus YBR009C, strain hhf1, active compounds read low 1.03 | locus YBR021W, strain FUR4, active compounds read low 1.07 | locus YBR023C, strain chs3, active compounds read low 1.02 | locus YBR171W, strain sec66, active compounds read low 1.02 | locus YBR229C, strain ROT2, active compounds read low 1.02 | locus YBR231C, strain swc5, active compounds read low 0.992 | locus YBR279W, strain paf1, active compounds read low 1.02 | locus YCL011C, strain gbp2, active compounds read low 1.02 | locus YCL016C, strain dcc1, active compounds read low 1.01 | locus YCL029C, strain bik1, active compounds read low 0.985 | locus YCL061C, strain MRC1, active compounds read low 1.02 | locus YCL069W, strain vba3, active compounds read low 1.02 | locus YCR088W, strain abp1, active compounds read low 1.01 | locus YDL005C, strain med2, active compounds read low 1.03 | locus YDL035C, strain GPR1, active compounds read low 1.01 | locus YDL040C, strain nat1, active compounds read low 1.01 | locus YDL074C, strain BRE1, active compounds read low 1.03 | locus YDL101C, strain DUN1, active compounds read low 1.03 | locus YDL134C, strain PPH21, active compounds read low 1.05 | locus YDL185W, strain tfp1, active compounds read low 0.99 | locus YDL192W, strain arf1, active compounds read low 1.04 | locus YDR001C, strain nth1, active compounds read low 1.02 | locus YDR069C, strain doa4, active compounds read low 1.04 | locus YDR101C, strain arx1, active compounds read low 0.98 | locus YDR137W, strain rgp1, active compounds read low 1.04 | locus YDR159W, strain sac3, active compounds read low 1 | locus YDR162C, strain NBP2, active compounds read low 1.03 | locus YDR195W, strain ref2 1.01 | locus YDR297W, strain sur2, active compounds read low 1.03 | locus YDR318W, strain mcm21, active compounds read low 1.01 | locus YDR334W, strain swr1, active compounds read low 1.02 | locus YDR335W, strain msn5, active compounds read low 1.02 | locus YDR388W, active compounds read low 1.02 | locus YDR392W, strain spt3, active compounds read low 0.916 | locus YDR502C, strain sam2, active compounds read low 0.979 | locus YEL003W, strain gim4, active compounds read low 1.01 | locus YEL037C, strain rad23, active compounds read low 1.01 | locus YEL061C, strain CIN8 (second series), active compounds read low 1.01 | locus YEL061C, strain CIN8, active compounds read low 1.02 | locus YER015W, strain faa2, active compounds read low 1.01 | locus YER016W, strain bim1, active compounds read low 1.01 | locus YER110C, active compounds read low 0.991 | locus YER111C, strain swi4, active compounds read low 1.01 | locus YER155C, strain BEM2 (second series), active compounds read low 1.03 | locus YER155C, strain BEM2, active compounds read low 1.02 | locus YER167W, strain BCK2, active compounds read low 1.03 | locus YFR010W, strain ubp6, active compounds read low 1.02 | locus YGL078C, strain dbp3, active compounds read low 0.989 | locus YGL086W, strain mad1, active compounds read low 1.01 | locus YGL167C, strain pmr1, active compounds read low 1.01 | locus YGL173C, strain kem1, active compounds read low 1.04 | locus YGL227W, strain vid30, active compounds read low 1.02 | locus YGL240W, strain doc1, active compounds read low 1.02 | locus YGL248W, strain PDE1, active compounds read low 1.07 | locus YGL253W, strain hxk2, active compounds read low 1.03 | locus YGR135W, strain pre9, active compounds read low 1.01 | locus YGR229C, strain SMI1, active compounds read low 1.04 | locus YGR252W, strain gcn5, active compounds read low 0.966 | locus YHR013C, strain ard1, active compounds read low 1.02 | locus YHR027C, strain rpn1, active compounds read low 1.02 | locus YHR030C, strain SLT2, active compounds read low 1.03 and 1 | locus YHR079C, strain IRE1 (second series), active compounds read low 1.01 | locus YHR079C, strain IRE1, active compounds read low 1 | locus YHR094C, strain hxt1, active compounds read low 0.99 | locus YHR129C, strain ARP1, active compounds read low 1.03 | locus YHR142W, strain chs7, active compounds read low 1.03 | locus YHR200W, strain rpn10, active compounds read low 1.01 | locus YIL066C, strain RNR3, active compounds read low 1.06 | locus YIL073C, strain SPO22, active compounds read low 1.03 | locus YIL125W, strain kgd1, active compounds read low 0.994 | locus YIR030C, strain dcg1, active compounds read low 1.01 | locus YJL092W, strain hpr5, active compounds read low 1.02 | locus YJL095W, strain BCK1 (second series), active compounds read low 1.01 | locus YJL095W, strain BCK1, active compounds read low 1.07 and 1.02 | locus YJL115W, strain asf1, active compounds read low 1.01 | locus YJL129C, strain trk1, active compounds read low 1.01 | locus YJL134W, strain LCB3, active compounds read low 1.02 | locus YJL154C, strain vps35, active compounds read low 1.03 | locus YJL164C, strain tpk1, active compounds read low 1.02 | locus YJL166W, strain qcr8, active compounds read low 1.02 | locus YJL168C, strain set2, active compounds read low 0.994 | locus YJL187C, strain SWE1 (second series), active compounds read low 1.04 | locus YJR043C, strain POL32, active compounds read low 1.01 | locus YJR066W, strain TOR1, active compounds read low 0.987 | locus YKL009W, strain mrt4, active compounds read low 1.01 | locus YKL068W, active compounds read low 1 | locus YKL085W, strain MDH1 (second series), active compounds read low 1 | locus YKL085W, strain MDH1, active compounds read low 1 | locus YKL160W, strain elf1, active compounds read low 1.01 | locus YKR001C, strain vps1, active compounds read low 0.998 | locus YKR026C, strain gcn3, active compounds read low 1.02 | locus YKR091W, strain srl3, active compounds read low 1.02 | locus YLL001W, strain dnm1, active compounds read low 0.984 | locus YLL026W, active compounds read low 1.01 | locus YLL041C, strain sdh2, active compounds read low 1.02 | locus YLR027C, strain aat2, active compounds read low 1.03 | locus YLR039C, strain RIC1, active compounds read low 1.05 | locus YLR058C, strain SHM2, active compounds read low 1.04 | locus YLR102C, strain apc9, active compounds read low 0.993 | locus YLR113W, strain HOG1, active compounds read low 1.01 | locus YLR221C, strain rsa3, active compounds read low 1.03 | locus YLR258W, strain gsy2, active compounds read low 1.01 | locus YLR262C, strain YPT6 (second series), active compounds read low 1.04 | locus YLR262C, strain YPT6, active compounds read low 1.07 | locus YLR268W, strain sec22, active compounds read low 0.998 | locus YLR320W, strain mms22, active compounds read low 1.02 | locus YLR330W, strain CHS5, active compounds read low 1.03 | locus YLR342W, strain FKS1 (second series), active compounds read low 1.08 | locus YLR342W, strain FKS1, active compounds read low 1.02 | locus YLR357W, strain rsc2, active compounds read low 1.01 | locus YLR370C, strain arc18, active compounds read low 1.01 | locus YLR371W, strain rom2, active compounds read low 1.02 | locus YLR384C, strain iki3, active compounds read low 1.02 | locus YLR418C, strain cdc73, active compounds read low 1.04 | locus YML016C, strain PPZ1, active compounds read low 1.04 | locus YML032C, strain rad52, active compounds read low 1 | locus YML120C, strain ndi1, active compounds read low 1.01 | locus YML124C, strain tub3, active compounds read low 0.999 | locus YMR058W, strain fet3, active compounds read low 1.03 | locus YMR078C, strain ctf18, active compounds read low 1 | locus YMR125W, strain sto1, active compounds read low 1.03 | locus YMR129W, active compounds read low 1.01 | locus YMR205C, strain PFK2, active compounds read low 1.03 | locus YMR223W, strain ubp8, active compounds read low 1.02 | locus YMR231W, strain pep5, active compounds read low 1.02 | locus YMR263W, strain SAP30, active compounds read low 1.02 | locus YMR307W, strain GAS1, active compounds read low 1.13 | locus YNL067W, strain RPL9B, active compounds read low 1.02 | locus YNL071W, strain lat1, active compounds read low 1.02 | locus YNL128W, strain TEP1, active compounds read low 1.02 | locus YNL183C, strain NPR1, active compounds read low 0.951 | locus YNL209W, strain ssb2, active compounds read low 1.01 | locus YNL233W, strain BNI4, active compounds read low 1.05 | locus YNL248C, strain rpa49, active compounds read low 1.03 | locus YNL250W, strain rad50, active compounds read low 0.996 | locus YNL271C, strain bni1, active compounds read low 0.994 | locus YNL298W, strain CLA4, active compounds read low 1 | locus YNL307C, strain MCK1, active compounds read low 1.01 | locus YNL322C, strain KRE1 (second series), active compounds read low 1.02 | locus YNR049C, strain mso1, active compounds read low 1.02 | locus YNR052C, strain pop2, active compounds read low 0.997 | locus YOL006C, strain TOP1, active compounds read low 1.01 | locus YOL012C, strain htz1 1.54 | locus YOL147C, strain pex11, active compounds read low 1.01 | locus YOR001W, strain rrp6, active compounds read low 0.984 | locus YOR061W, strain CKA2, active compounds read low 1.02 | locus YOR069W, strain VPS5, active compounds read low 1.02 | locus YOR070C, strain gyp1, active compounds read low 1.01 | locus YOR080W, strain dia2, active compounds read low 1.01 | locus YOR083W, strain WHI5, active compounds read low 1.01 | locus YOR106W, strain vam3, active compounds read low 1.01 | locus YOR136W, strain idh2, active compounds read low 0.99 | locus YOR144C, strain elg1, active compounds read low 0.999 | locus YOR184W, strain ser1, active compounds read low 1.02 | locus YOR231W, strain MKK1, active compounds read low 0.993 | locus YOR265W, strain rbl2, active compounds read low 1.03 | locus YOR270C, strain vph1, active compounds read low 1.08 | locus YOR290C, strain snf2, active compounds read low 1.02 | locus YOR316C, strain cot1, active compounds read low 0.999 | locus YPL051W, strain arl3, active compounds read low 1.01 | locus YPL055C, strain LGE1, active compounds read low 1.05 | locus YPL078C, strain atp4, active compounds read low 1.02 | locus YPL106C, strain sse1, active compounds read low 1.01 | locus YPL240C, strain hsp82, active compounds read low 1.01 | locus YPL241C, strain CIN2, active compounds read low 1.01 | locus YPL256C, strain CLN2, active compounds read low 1.03 | locus YPR119W, strain clb2, active compounds read low 0.995 | locus YPR141C, strain kar3, active compounds read low 1 | locus YPR163C, strain tif3, active compounds read low 1 | locus YPR167C, strain met16, active compounds read low 1.02 | strain wtn01, active compounds read low 1.03
